In PubChem BioAssay AID590 (National Center for Advancing Translational Sciences (NCATS), 2007):
Several values for one entry are separate records, joined by “and”; a condition that tells them apart may be missing. Equal values may be shown once. Screen size: about 59,000 compounds; about 6,500 (11%) were called active. Another 15% or so got no clear call; they are omitted. Cut-off read from the data, not from the text of the source: active = max dye-equivalent concentration above about 10 nM; inconclusive = mostly about 1.1 nM to 9.6 nM; inactive = weaker than that. This excerpt belongs to a sample that is enriched for actives.

test: qHTS Assay for Spectroscopic Profiling in A350 Spectral Region; conditions: Compound autofluorescence, 340/450 nm, Alexa 350 dye-equivalents; stronger effect = higher value

Question: With `CCOC(=O)N1CCC(NC(=O)Cc2cn(C)c3ccccc23)CC1` as the molecule, how does the max dye-equivalent concentration read?
Answer: inactive

Question: For `O=C(Nn1cnc2ccccc2c1=O)c1ccc(F)cc1Cl`, which max dye-equivalent concentration is on record?
Answer: inactive

Question: Which max dye-equivalent concentration does the source give for `CN(c1nc2ccccc2n2c(-c3ccco3)nnc12)S(=O)(=O)c1ccccc1` here?
Answer: 3.9e-08 M (active)

Question: Which max dye-equivalent concentration does the source give for `CCOc1ccc(NC(=O)N2CCN(CC)CC2)cc1` here?
Answer: inactive

Question: With `COc1ccc(-n2ncc3c(N4CCCc5ccccc54)ncnc32)cc1` as the molecule, how does the max dye-equivalent concentration read?
Answer: 2.5e-08 M (active)

Question: With `O=C(Cc1cccs1)N1CCCC(c2nc(-c3ccc(S(=O)(=O)N4CCCC4)cc3)no2)C1` (centres undefined) as the molecule, how does the max dye-equivalent concentration read?
Answer: inactive

Question: Which max dye-equivalent concentration does the source give for `COc1ccccc1N1CCN(C(=O)Cn2nnc(-c3cccs3)n2)CC1` here?
Answer: inactive

Question: Which max dye-equivalent concentration does the source give for `CCSc1nc2c(c(=O)[nH]1)C(c1cccnc1)C(C(=O)OC(C)C)=C(C)N2` (centres undefined) here?
Answer: 1.2e-08 M (active)

Question: For `Cc1ccc2c(c1)sc1ncc(NC(=O)c3ccccc3)c(=O)n12`, which max dye-equivalent concentration is on record?
Answer: 6.5e-08 M (active)

Question: For `O=C(CCC(=O)N1CCN(S(=O)(=O)c2ccccc2)CC1)NC1CCCc2ccccc21` (centres undefined), which max dye-equivalent concentration is on record?
Answer: inactive

Question: For `COc1ccc(CCN(C)CCN2C(=O)c3ccccc3C2=O)cc1OC`, which max dye-equivalent concentration is on record?
Answer: inactive

Question: With `Cc1ccc2nc(CC(=O)c3ccc4ccccc4c3)c(=O)[nH]c2c1` as the molecule, how does the max dye-equivalent concentration read?
Answer: inactive

Question: Which max dye-equivalent concentration does the source give for `Cc1onc(-c2ccccc2Cl)c1C(=O)NCCn1ccc2ccccc21` here?
Answer: inactive

Question: With `Cn1c(=O)c2c(nc(N3CCCCCC3)n2CC(O)COc2ccc(Cl)cc2)n(C)c1=O` (centres undefined) as the molecule, how does the max dye-equivalent concentration read?
Answer: 4.9e-08 M (active)

Question: With `COc1cc([C@H]2c3cc4c(cc3[C@@H](O[C@@H]3O[C@H]5CO[C@@H](C)O[C@]5(O)C[C@H]3O)[C@@H]3COC(=O)[C@H]23)OCO4)cc(OC)c1O` as the molecule, how does the max dye-equivalent concentration read?
Answer: inactive

Question: For `CC1(C)C(=O)C2(CCCCC2)C(=O)OC1c1cccs1` (centres undefined), which max dye-equivalent concentration is on record?
Answer: inactive

Question: With `O=C(N1CCOCC1)N(Cc1ccccc1)c1ccccn1` as the molecule, how does the max dye-equivalent concentration read?
Answer: inactive

Question: With `O=C(CC1N=C2c3ccccc3N=C(SCc3ccccc3Cl)N2C1=O)NCc1ccco1` (centres undefined) as the molecule, how does the max dye-equivalent concentration read?
Answer: 1.7e-08 M (active)

Question: Which max dye-equivalent concentration does the source give for `CN(C)CCCn1c2ccccc2c2cnccc21` here?
Answer: inactive

Question: For `Clc1ccc(Nc2nc(-c3cccs3)cs2)nc1`, which max dye-equivalent concentration is on record?
Answer: inactive

Question: For `CCOC(=O)c1c(-n2cnnn2)sc(C)c1C`, which max dye-equivalent concentration is on record?
Answer: inactive

Question: With `Cc1ccc(NC(=O)C2CC(c3ccc(F)cc3)=NO2)cc1` (centres undefined) as the molecule, how does the max dye-equivalent concentration read?
Answer: inactive

Question: For `O=C(CN1CCN(S(=O)(=O)/C=C/c2ccccc2)CC1)NC(=O)NCc1ccco1`, which max dye-equivalent concentration is on record?
Answer: inactive

Question: With `COC(=O)C1=C(C)NC2=C(C(=O)c3ccccc32)C1c1ccc(-c2ccc(C(=O)O)cc2)o1` (centres undefined) as the molecule, how does the max dye-equivalent concentration read?
Answer: inactive

Question: Which max dye-equivalent concentration does the source give for `C=CCn1c(SCc2cc(C(=O)OC)c(C)o2)nnc1-c1ccncc1` here?
Answer: inactive

Question: Which max dye-equivalent concentration does the source give for `Cc1cccc(-n2ncc3c(N4CCc5ccccc54)ncnc32)c1` here?
Answer: 1.5e-08 M (active)

Question: For `CN(C)CCNC(CC(=O)Nc1ccc(Cl)c(Cl)c1)C(=O)O` (centres undefined), which max dye-equivalent concentration is on record?
Answer: inactive

Question: For `CC[C@]1(O)C[C@@H]2CN(CCc3c([nH]c4ccccc34)[C@@](C(=O)OC)(c3cc4c(cc3OC)N(C)[C@H]3[C@@](O)(C(=O)OC)[C@H](OC(C)=O)[C@]5(CC)C=CCN6CC[C@]43[C@@H]65)C2)C1`, which max dye-equivalent concentration is on record?
Answer: 5.4e-08 M (active)

Question: With `CC1CN(C2CCN(C(=O)COc3ccccc3)CC2)CC(C)O1` (centres undefined) as the molecule, how does the max dye-equivalent concentration read?
Answer: inactive

Question: For `Cc1ccc(C)n1C(Cc1ccccc1)C(=O)O` (centres undefined), which max dye-equivalent concentration is on record?
Answer: 1.3e-08 M (active)

Question: With `CC(=NC1CCN(Cc2ccccc2)CC1)c1c(O)[nH]c(=O)[nH]c1=O` as the molecule, how does the max dye-equivalent concentration read?
Answer: inactive

Question: Which max dye-equivalent concentration does the source give for `O=C(NCCN1CCOCC1)c1c(F)c(F)c(F)c(F)c1F` here?
Answer: inactive

Question: Which max dye-equivalent concentration does the source give for `O=S(=O)(Nc1ccccn1)c1ccc(Oc2ccccc2)cc1` here?
Answer: inactive

Question: With `O=C(CN(CC1CCCO1)C(=O)CNS(=O)(=O)c1ccccc1)NCc1ccccc1` (centres undefined) as the molecule, how does the max dye-equivalent concentration read?
Answer: inactive

Question: For `COC(=O)c1ccc(NC(=O)CSc2nnc(-c3ccncc3)n2C)cc1`, which max dye-equivalent concentration is on record?
Answer: inactive

Question: Which max dye-equivalent concentration does the source give for `CC(C(=O)N1CCOCC1)N1c2cccc3cccc(c23)S1(=O)=O` (centres undefined) here?
Answer: 8e-08 M (active)

Question: Which max dye-equivalent concentration does the source give for `Cc1ccc(C(C(=O)NC2CCCC2)N(Cc2ccco2)C(=O)CCC(=O)Nc2ccccn2)cc1` (centres undefined) here?
Answer: inactive

Question: For `Cc1ccc(S(=O)(=O)c2nc(NCCCn3ccnc3)sc2Cl)cc1`, which max dye-equivalent concentration is on record?
Answer: inactive

Question: Which max dye-equivalent concentration does the source give for `Cc1nn(Cc2ccccc2)c(Cl)c1C(=O)OC1CCOC1=O` (centres undefined) here?
Answer: inactive

Question: For `COc1ccc(CNc2ncncc2-c2ccccc2C)c(OC)c1`, which max dye-equivalent concentration is on record?
Answer: inactive

Question: With `O=c1cc(CSc2ccc(Cl)cc2)nc(N2CCOCC2)[nH]1` as the molecule, how does the max dye-equivalent concentration read?
Answer: inactive

Question: For `CC(=O)c1nc(N2C(=O)C3CC=C(C)CC3C2=O)sc1C` (centres undefined), which max dye-equivalent concentration is on record?
Answer: inactive

Question: With `Cn1c(=O)c2c(nc(NCCc3ccccc3)n2Cc2ccccc2)n(C)c1=O` as the molecule, how does the max dye-equivalent concentration read?
Answer: inactive

Question: Which max dye-equivalent concentration does the source give for `COCCn1nnnc1C(c1ccccc1Cl)N1CCN(c2ccccc2OC)CC1` (centres undefined) here?
Answer: inactive

Question: With `COC(=O)c1ccccc1NC(=O)Cn1nc(C(F)(F)F)c2c1CCC2` as the molecule, how does the max dye-equivalent concentration read?
Answer: inactive

Question: With `Nc1nc2c(ncn2[C@H]2CC[C@@H](CO)O2)c(=O)n1C(=O)c1ccccc1` as the molecule, how does the max dye-equivalent concentration read?
Answer: inactive

Question: With `COc1ccccc1C(=O)NCCn1cc(SCC(=O)NCc2ccco2)c2ccccc21` as the molecule, how does the max dye-equivalent concentration read?
Answer: inactive

Question: For `O=C(c1ccc([N+](=O)[O-])cc1)[C@@H](Br)[C@@H](Br)c1ccnc2ccccc12`, which max dye-equivalent concentration is on record?
Answer: inactive

Question: Which max dye-equivalent concentration does the source give for `CCCCNC(=O)CSc1nnc(-c2ccco2)n1C` here?
Answer: inactive

Question: With `Cc1cnc(CNc2nc(-c3cccnc3)nc3ccccc23)cn1` as the molecule, how does the max dye-equivalent concentration read?
Answer: inactive

Question: For `COc1ccccc1CN1CC2(CCN(S(=O)(=O)c3ccccc3)CC2)C1`, which max dye-equivalent concentration is on record?
Answer: inactive

Question: With `CCc1nnc(NS(=O)(=O)c2ccc(NS(=O)(=O)c3ccccc3)cc2)s1` as the molecule, how does the max dye-equivalent concentration read?
Answer: inactive

Question: For `NC(=O)CSC1=Nc2ccccc2C2=NC(CCC(=O)NCc3ccc(F)cc3)C(=O)N12` (centres undefined), which max dye-equivalent concentration is on record?
Answer: 4.2e-07 M (active)

Question: With `CCN1CCc2c(C#N)c(NCc3ccccc3)nc(NCCO)c2C1` as the molecule, how does the max dye-equivalent concentration read?
Answer: 5e-07 M (active)

Question: For `OCCCNCc1ccccn1`, which max dye-equivalent concentration is on record?
Answer: inactive

Question: For `CCC(C)(C)n1nnnc1C(c1cccs1)N1CCN(Cc2ccccc2)CC1` (centres undefined), which max dye-equivalent concentration is on record?
Answer: inactive

Question: With `C=CCN(c1ccc(C(N)=O)cc1)S(C)(=O)=O` as the molecule, how does the max dye-equivalent concentration read?
Answer: inactive

Question: Which max dye-equivalent concentration does the source give for `CCCC(=O)N1c2ccc(-c3csc(N)n3)cc2CC1C` (centres undefined) here?
Answer: inactive

Question: Which max dye-equivalent concentration does the source give for `COc1ccc(-c2noc(CN(C)S(=O)(=O)c3ccc(C)cc3)n2)cc1` here?
Answer: inactive

Question: Which max dye-equivalent concentration does the source give for `Cc1ccccc1-c1nnn(CC(=O)c2ccc(S(=O)(=O)N3CCCC3)cc2)n1` here?
Answer: inactive

Question: Which max dye-equivalent concentration does the source give for `Nc1ncc(-c2cc3ccccc3oc2=O)s1` here?
Answer: inactive

Question: With `CCOc1ccccc1C(=O)NCc1ccco1` as the molecule, how does the max dye-equivalent concentration read?
Answer: inactive

Question: With `O=C(NCc1ccco1)c1nc2ncccn2n1` as the molecule, how does the max dye-equivalent concentration read?
Answer: inactive

Question: Which max dye-equivalent concentration does the source give for `O=C(Cn1nnc(-c2ccccc2)n1)NCc1ccc2c(c1)OCO2` here?
Answer: inactive

Question: With `CCOc1ccccc1Oc1cn[nH]c1-c1ccc(OC)cc1O` as the molecule, how does the max dye-equivalent concentration read?
Answer: inactive

Question: For `COc1c(C)c2c(c(O)c1C/C=C(\C)CCC(=O)O)C(=O)OC2`, which max dye-equivalent concentration is on record?
Answer: 6e-08 M (active) and 1.6e-08 M (active)

Question: For `CC(=O)C1=C(O)C(=O)N(c2ccc(S(N)(=O)=O)cc2)C1c1ccccc1F` (centres undefined), which max dye-equivalent concentration is on record?
Answer: 2.3e-08 M (active)

Question: Which max dye-equivalent concentration does the source give for `O=C(Nc1cccnc1)c1ccc2c(c1)OCO2` here?
Answer: inactive

Question: With `CC1Cc2cc(/C(O)=C3\C(=O)C(=O)N(CCN4CCOCC4)C3c3ccccc3F)ccc2O1` (centres undefined) as the molecule, how does the max dye-equivalent concentration read?
Answer: inactive
